# Assay results reported in PubChem BioAssay (NCI).
# The panel holds about 83,000 compounds, 20% with a hit somewhere; the sample as a whole holds those more often.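 Growth was measured after 48 h exposure to one concentration of compound in 96-well plates. Values under 10 count as active.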 Unmarked numbers belong to inactive results. The source made the active and inactive calls.
# Columns and labels:
# Assay in all cases: NCI-60 one-dose screen, 48 h (100 = growth as untreated, 0 = no growth, -100 = all killed)
# Details in all cases: 10 µM unless noted
# NCI-H23 lung = test system: NCI-H23 lung
# NCI-H226 lung = test system: NCI-H226 lung
# NCI-H322M lung = test system: NCI-H322M lung
# HOP-62 NSCLC = test system: HOP-62 NSCLC
# NCI-H460 lung = test system: NCI-H460 lung
# HOP-92 NSCLC = test system: HOP-92 NSCLC
# NCI-H522 lung = test system: NCI-H522 lung
# A549/ATCC NSCLC = test system: A549/ATCC NSCLC
# 786-0 renal = test system: 786-0 renal
# COLO 205 colon = test system: COLO 205 colon
# DU-145 prostate = test system: DU-145 prostate
# K-562 leukemia = test system: K-562 leukemia
# MALME-3M melanoma = test system: MALME-3M melanoma
# MDA-MB-231 breast = test system: MDA-MB-231 breast
# RXF 393 renal = test system: RXF 393 renal
# SF-268 CNS = test system: SF-268 CNS
# SF-295 CNS = test system: SF-295 CNS
# SF-539 CNS = test system: SF-539 CNS
# UACC-257 melanoma = test system: UACC-257 melanoma
# M14 melanoma = test system: M14 melanoma
SMILES,growth (NCI-H23 lung),growth (NCI-H226 lung) [%],growth (NCI-H322M lung) [%],growth (HOP-62 NSCLC),growth (NCI-H460 lung),growth (HOP-92 NSCLC),growth (NCI-H522 lung),growth (A549/ATCC NSCLC) [%],growth (786-0 renal),growth (COLO 205 colon),growth (DU-145 prostate),growth (K-562 leukemia),growth (MALME-3M melanoma),growth (MDA-MB-231 breast),growth (RXF 393 renal),growth (SF-268 CNS),growth (SF-295 CNS),growth (SF-539 CNS),growth (UACC-257 melanoma) [%],growth (M14 melanoma)
Cc1ccc(S(=O)(=O)n2cc(C(=O)C(=O)N3CCOCC3)c3ccccc32)cc1,79.4%,82.4,99.2,84.7%,113%,26.6%,75.2%,114,92.4%,112%,109%,86.9%,91%,80.2%,110%,97%,94.1%,91.2%,98.4,91.4%
COc1cc(C2C3=C(COC3=O)Nc3cc4c(cc32)OCO4)cc2c1OCO2 (stereo not given),40.3%,19.2,48.5,36%,2.94% (active),40.6%,5.26% (active),11.9,19.9%,-51.5% (active),-19.5% (active),7.92% (active),53.8%,11.1%,18.5%,20.1%,5.02% (active),-0.0643% (active),65.1,5.48% (active)
COc1cc(/C=C/C(=O)/C=C/c2cc(OC)c3c(c2)OCO3)cc2c1OCO2,80.5%,78.8,108,106%,105%,83.9%,101%,93.5,100%,96.5%,107%,50.9%,98.2%,80.2%,72.4%,88.7%,94.5%,100%,103,31.2%
Cn1cc(-c2cnc3ccc(NC(=O)Nc4ccc(F)c(Br)c4)cc3n2)cn1,32%,16.7,46.3,0.864% (active),32.4%,-15.5% (active),8.07% (active),22.5,38.7%,1.03% (active),39.4%,11.2%,35.9%,23.4%,-22.3% (active),49.6%,-3.9% (active),52.9%,47.6,4.13% (active)
O=C1/C(=C/c2ccccc2)CN(C(=O)CCN2CCC(=NO)CC2)C/C1=C\c1ccccc1,1.59% (active),104,34,49.9%,-32.2% (active),77.6%,-61.4% (active),71.3,-25.8% (active),-46.8% (active),16.1%,6.48% (active),-13.2% (active),-32.1% (active),-71% (active),7.27% (active),-10.5% (active),-30.5% (active),11.3,0.212% (active)
Cc1ccc(S(=O)(=O)NCCCNc2cc(-c3cn(C(C)(C)C)nc3-c3cccc(O)c3)ccn2)cc1,77%,54.6,87.9,85.1%,29.9%,71%,53%,59.6,56.6%,8.53% (active),76.1%,11.8%,61.9%,62.5%,60.2%,54.8%,51.7%,49.7%,72,56.8%
COC(=O)c1cccc2c1N(C)c1c(cccc1C(=O)OC)CC2,104%,112,111,107%,117%,96.4%,96.1%,112,108%,102%,107%,121%,115%,111%,124%,98.8%,104%,106%,121,104%
COc1cccc(/C=C2\Oc3cc(OCCCN4CCCC4)ccc3C2=O)c1,88%,95.4,88.2,98.1%,78.4%,74.1%,92.2%,91,74.4%,86.7%,94.7%,-35.5% (active),98.9%,76.7%,81%,88.3%,91.1%,76.1%,102,65.9%
CCCCCCCCCCCCCCCCCCNC(=O)[C@H]1CSC(c2ccc(OC)cc2O)N1 (stereo not given in full),83.3%,90.4,67.5,63.9%,13.4%,66%,65.8%,73.8,82.2%,97.1%,22.5%,25.7%,96.6%,38.1%,32.5%,50.6%,93%,66%,88.3,65.3%
CN(C)CCOC(=O)Nc1ccccc1Cl,98.3%,106,104,101%,105%,89.2%,106%,112,100%,113%,123%,111%,94.8%,107%,120%,112%,114%,110%,121,100%
C=C1CCC2C3(C)COC(c4ccc(N(C)C)cc4)OC3CCC2(C)C1C/C=C1/C(=O)OCC1O (stereo not given),66.4%,109,83.1,108%,74.2%,68.9%,74.2%,52,96%,19.5%,7.35% (active),44%,105%,85.4%,1.3% (active),74.9%,95.6%,99.2%,49.5,71.7%
CC1=NC2=CC=CC3=NC(C(Cl)(Cl)Cl)=NC(=N1)N23,59.9%,83.5,92.5,96.2%,69.1%,118%,54.9%,80,88.7%,88.9%,50.4%,80.2%,33.6%,81.3%,38%,78%,95.6%,88.9%,63.9,79.3%
COc1ccc(C(=O)NC(=O)Nc2cc3c(cc2F)/C(=C/c2[nH]c(C)c(CCC(=O)O)c2C)C(=O)N3)c(F)c1,41.3%,53.3,63.9,25.8%,28.6%,-0.4% (active),48.6%,13.5,39%,67.4%,45.9%,45.8%,49.9%,61.5%,33.5%,32.3%,21.3%,15.4%,20.1,44.2%
CCNc1nc(S(=O)(=O)CC)nc2ccccc12,103%,102,104,96.1%,101%,104%,81.8%,105,101%,114%,103%,85.2%,83.3%,102%,107%,92.3%,105%,88.3%,85.5,96.8%
CCN(CC)c1ccc(CNc2ccnc3ccccc23)cc1,28.8%,58.6,70.6,66%,55.2%,-6.79% (active),56.2%,58.9,72.5%,25.6%,70%,9.95% (active),49.5%,70.2%,71.7%,82.3%,51.4%,69.7%,36.2,56.2%
COc1ccc(Nc2ncccc2C(=O)NCc2cn(Cc3cccc(Oc4ccccc4)c3)nn2)cc1,54.6%,71.7,46.1,51.2%,22.3%,68.5%,26.1%,49.2,51.3%,43.9%,46.1%,33.6%,41.4%,52%,46%,50%,33.7%,33.6%,88.8,38.7%
